The text below walks through data of PubChem BioAssay (NCI).

SMILES strings stand for the structures. Compounds without any hit were thinned out: in the full panel of roughly 83,000, 20% have a hit.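 Assay: single dose, 48 h. Readout: percent growth (0 = no net growth; negative = cell death). Active: <10.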 Unmarked numbers belong to inactive results. Active and inactive are the calls of the source.

Assay in all cases: NCI-60 one-dose screen, 48 h (100 = growth as untreated, 0 = no growth, -100 = all killed)
Common to all, as to details: 10 µM unless noted

Assay [1] relates to HCT-15 colon.
The subject of assay [2] is HT29 colon.
For assay [3], the system named is SNB-75 CNS.
Assay [4] deals with SNB-19 CNS.
The subject of assay [5] is U251 CNS.
Assay [6] concerns PC-3 prostate.
In assay [7] the test system is SK-MEL-5 melanoma.
The subject of assay [8] is UACC-62 melanoma.
In assay [9] the test system is LOX IMVI melanoma.
For assay [10], the system named is SK-MEL-28 melanoma.
In assay [11] the test system is SK-MEL-2 melanoma.
Assay [12] deals with EKVX NSCLC.
The test system of assay [13] is SN12C renal.
Assay [14] relates to UO-31 renal.
In assay [15] the test system is TK-10 renal.
For assay [16], the system named is ACHN renal.
In assay [17] the test system is CAKI-1 renal.
The test system of assay [18] is A498 renal.
The subject of assay [19] is CCRF-CEM leukemia.
Assay [20] has as its system MOLT-4 leukemia.

On to `COc1ccc(C2=CN3CC=CCC3CC2=O)cc1` (stereo not given), for which the growth in [1] was 108%; in assay [2], 84.5%; in assay [3], 103%; in [4], 107%; in assay [5], 91.4%; in [6], 81.9%. Further, the growth in assay [7] is 96.4%; in [8] it was 99.5%; in [9], 99.8%; in [10], 112%; in [11] it was 92.1%; in assay [12] it was 104%. The growth was 97% in assay [13]; 95.6% in [14]; 103% in [15]; 115% in assay [16]; 99.7% in assay [17]; 93.7% in assay [18]. Besides, the growth in assay [19] is 108%; in assay [20], 95%.
As to `COC(=O)/C=C1/SC(=Nc2cccc(Cl)c2)N(CCc2c[nH]c3ccc(O)cc23)C1=O`, the growth in assay [1] is -11.6% (active); in assay [2] it was 49.2%; in assay [3], 38.7%; in assay [4] it was 14.3%; in assay [5], 4.91% (active); in assay [6], 9.39% (active). For the same compound, the growth was 41.4% in assay [7]; 13.8% in assay [8]; -39.2% (active) in assay [9]; 17.4% in [10]; -15.8% (active) in assay [11]; 45.7% in assay [12]. Moreover, the growth in assay [13] is 10%; in assay [14], 17.7%; in [15], 89.2%; in assay [16] it was 15.9%; in assay [17] it was 37.4%; in [18] it was 79.9%. Also, the growth in assay [19] is 0.545% (active); in assay [20], -8.3% (active).
Take `C=CC1(C)C(O[Si](C)(C)C(C)(C)C)CC2C3OC(=O)NC31c1cccc3c1[C@H](C(=O)N3C)C2(C)C` (stereo not given in full): the growth is 32.2% in assay [1]; 57.2% in assay [2]; 74.4% in assay [3]; 78.7% in [4]; 67% in assay [5]; 10.6% in [6]. Also, the growth in assay [7] is 25.9%; in assay [8], 29.4%; in assay [9] it was 63%; in [10], 63.7%; in [11], 66.9%; in [12], 44.2%. Further, the growth in [13] is 50.2%; in [14], 49.5%; in [15], 71.3%; in assay [16], 59.6%; in assay [17] it was 53.3%; in assay [18], 62.6%. The growth is 47.1% in assay [19] and 26% in [20].
As to `COc1ccc2c(c1)c(-c1ccc(-c3cn(C)c4ccc(OC)cc34)[nH]1)cn2C`, the growth in assay [1] was 4.19% (active); in [2], 48%; in [3], 17.9%; in assay [4], 27.2%; in assay [5], -62.9% (active); in assay [6] it was -11% (active). The growth in [7] is 29.6%; in [8], 5.29% (active); in assay [9] it was -17.8% (active); in assay [10] it was -20.1% (active); in [11], 45.3%; in [12], -4.9% (active). Also, the growth in [13] was 31.7%; in assay [14], -47.3% (active); in assay [15] it was 35.7%; in assay [16], -44.6% (active); in assay [17], 25.6%; in assay [18], 71.8%. In addition, the growth in assay [19] is -5.64% (active); in assay [20], 27.7%.
As to `CN1CCN(Cc2ccc(NC(=O)c3cncc(C#Cc4cncc5ncccc45)c3)cc2C(F)(F)F)CC1`, the growth in assay [1] was 19.7%; in assay [2], -4.72% (active); in assay [3] it was 13.6%; in assay [4], 46.7%; in [5] it was 38.8%; in assay [6], 23%. In addition, the growth is 19.1% in assay [7]; 5.7% (active) in assay [8]; -85.7% (active) in assay [9]; 12.4% in assay [10]; -69.1% (active) in assay [11]; 39.2% in [12]. In addition, the growth was 21.3% in [13]; -10.2% (active) in assay [14]; 22% in assay [15]; 8.35% (active) in [16]; -19.7% (active) in assay [17]; -25.5% (active) in assay [18]. The values for the growth in [19] and in assay [20] were 3.31% (active) and 9.12% (active), respectively.
As for `CC/C=C1/C(=O)C=C[C@@H]1C/C=C\CCCC(=O)OC`, the growth is 21.2% in assay [1]; 24.8% in [2]; 91.5% in assay [3]; 62.9% in assay [4]; 47.8% in [5]; 57% in [6]. The growth is 9.82% (active) in [7]; 16.6% in assay [8]; -63.9% (active) in assay [9]; 89.5% in [10]; 90.7% in [11]; 101% in assay [12]. The growth was 18.8% in assay [13]; 77.9% in assay [14]; 107% in assay [15]; 46.9% in assay [16]; 60.6% in assay [17]; 102% in [18]. The growth in [19] was -6.12% (active); in assay [20], 3.09% (active).
For the compound `C=CCCC(=O)N1C=CC(=O)[C@H](O)[C@@H]1/C=C/c1ccccc1`, the growth in assay [1] is 36.5% [100 µM]; in assay [2], 39.4% [100 µM]; in [3], 85% [100 µM]; in assay [4], 44.5% [100 µM]; in assay [5], 33% [100 µM]; in [6], 51.2% [100 µM]. Besides, the growth in assay [7] is 0.433% [100 µM] (active); in assay [8], 27.8% [100 µM]; in [9] it was 27.9% [100 µM]; in [10], 53.7% [100 µM]; in assay [11] it was 77.7% [100 µM]; in assay [12], 37.4% [100 µM]. In addition, the growth was 42% [100 µM] in assay [13]; 29% [100 µM] in assay [14]; 54.9% [100 µM] in assay [15]; 28.1% [100 µM] in assay [16]; 15.7% [100 µM] in assay [17]; 83.4% [100 µM] in assay [18]. Further, the growth is 27.7% [100 µM] in assay [19] and 36.5% [100 µM] in [20].
